Bioassay records from PubChem BioAssay.
DT40 TDP1 no CPT = qHTS for Inhibitors of human tyrosyl-DNA phosphodiesterase 1 (TDP1): qHTS in cells in absence of CPT | AID 686978, 2013 | Potency, µM (doses to about 46.2 µM), without a hit: top-dose activity change, negative = growth inhibition, actives largely listed as inhibitors | actives 15% (n = 420,000) | DT40 Tdp1-/- hTDP1 cells, no CPT, ATP luminescence, 48 h; also: potency is read from the fitted curve at half-maximal effect; % is scaled to controls: 0 for no effect and ±100 for the full control effect; nearly all actives have a fitted effect of over 55% in size
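Luminescent ATP content (CellTiter-Glo) served as the growth readout. Knockout chicken DT40 cells expressing human TDP1 were exposed to compounds without camptothecin for a minimum 48 hr at 37 °C.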
DRD3 antagonist = D3 dopamine receptor (human) antagonism; P35462; D3R cells, DiscoveRx beta-arrestin luminescence, antagonist mode; stronger effect = lower value; max response, negative = inhibition, %; actives 2.5% (n = 360,000); in the data active = max response below about -50%; inconclusive = no clear call, values can overlap the other calls; also: % is scaled to controls: 0 for no effect and ±100 for the full control effect
Target sequence (P35462 whole entry, looked up): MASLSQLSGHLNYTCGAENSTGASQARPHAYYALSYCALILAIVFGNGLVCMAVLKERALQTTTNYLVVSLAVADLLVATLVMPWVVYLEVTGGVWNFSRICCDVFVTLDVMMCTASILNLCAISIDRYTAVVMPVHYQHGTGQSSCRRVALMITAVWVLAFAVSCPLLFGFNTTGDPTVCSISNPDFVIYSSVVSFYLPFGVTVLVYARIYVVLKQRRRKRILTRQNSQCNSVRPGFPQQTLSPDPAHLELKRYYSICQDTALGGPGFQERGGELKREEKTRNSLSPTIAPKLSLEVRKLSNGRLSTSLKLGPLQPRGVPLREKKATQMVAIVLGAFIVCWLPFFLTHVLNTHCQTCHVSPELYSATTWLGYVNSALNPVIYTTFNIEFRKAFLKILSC
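Cells expressing the human receptor were seeded at 1500 cells/well, incubated overnight at 37 degrees C in 5% CO2, then exposed to library compounds with dopamine controls for 90 minutes at 37 degrees C before luminescent detection.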
IL1B secr inh = inflammasome signaling inhibition, IL-1 beta readout | actives 4.7% (n = 360,000) | activity change, % at 57.5 µM | THP-1 LPS/ATP IL-1B secretion, AlphaLISA, 16 h; stronger effect = lower value; in the data active = activity change below about -50%; inconclusive = mostly about -30% to -49%; also: % is scaled to controls: 0 for no effect and ±100 for the full control effect
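Secreted IL-1B measured by AlphaLISA bead assay after 16 h compound exposure of THP-1 cells; compounds (final up to 57.5 uM) added 1 h before LPS (250 ng/mL) and ATP (1.25 mM) stimulation; lower signal means less secretion.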
DT40 TDP1 CPT = growth inhibition of DT40 Tdp1-/-;hTDP1 cells with camptothecin (screen for TDP1 inhibitors) | chicken DT40 Tdp1-/-;hTDP1 cells + 20 nM CPT, ATP luminescence, 48 h | Potency, µM (highest dose often 46.2 µM), inactives show top-dose activity change, negative = growth inhibition, hits mostly inhibitors | actives 12% (n = 420,000); also: potency is read from the fitted curve at half-maximal effect; % is scaled to controls: 0 for no effect and ±100 for the full control effect; nearly all actives have a fitted effect of over 55% in size
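Cell growth measured by CellTiter-Glo luminescence after a minimum 48 h, 37 C compound exposure with 20 nM CPT in Tdp1-knockout DT40 cells stably expressing hTDP1, seeded 400/well; qHTS titration format.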
ClpP mod = qHTS Assay for Activators of ClpP; actives 1.9% (n = 340,000); Potency, µM (highest dose often 57.5 µM), without a hit: top-dose activity change, negative = active; purified B. subtilis ClpP, FRET peptide cleavage, 20 min; ATP-dependent Clp protease proteolytic subunit (Bacillus subtilis (strain 168)), P80244; AID 651965, 2013; active = well fitted falling curve with a large enough effect; inconclusive = small, poorly fitted or top-dose-only effect; inactive = no such curve, though single readings can be large or run the other way; also: potency is read from the fitted curve at half-maximal effect; the source files actives as falling curves though it sought activators and does not explain the sign; nearly all actives have a fitted effect of over 65% in size
Target sequence (P80244 whole entry, looked up): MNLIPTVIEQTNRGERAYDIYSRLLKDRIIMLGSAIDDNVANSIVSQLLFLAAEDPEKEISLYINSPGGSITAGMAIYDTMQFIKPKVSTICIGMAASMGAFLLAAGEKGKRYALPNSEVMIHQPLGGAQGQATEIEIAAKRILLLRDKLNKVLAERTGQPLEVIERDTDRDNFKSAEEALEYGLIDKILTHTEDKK
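FRET quenching reversal measured ClpP activation: 10 microg/mL B. subtilis ClpP at pH 8 with the FRET-FV decapeptide, read at 430 nm after 320 nm excitation. The 20-min minus 0-min signal was scaled between DMSO/no-enzyme wells and ADEP (5.8 microM final).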
DRD3 agonist = activates the human D3 dopamine receptor. P35462. D3R DiscoveRx beta-arrestin cells, luminescence, 90 min. max activation, %. actives 0.58% (n = 410,000). AID 652048; in the data active = max activation above about 30%; also: 0% is about no effect
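Agonist-mode cell screen: cells plated at 1500/well and incubated overnight at 37 °C, then exposed to library compounds for 90 min at 37 °C. Detection reagent was added for 30–60 min at room temperature, and luminescence was read.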
Active calls of the source: *; ? = inconclusive; . = not tested or not shown; [ ] = dose if it differs, or a comment. A selection: hits, their analogues and other compounds. The true share with any hit is near 21%. Unless noted, calls follow the shape of the dose curve; as a rule, active = well fitted inhibition curve with a large enough effect; inconclusive = small, poorly fitted or top-dose-only effect; inactive = flat fitted curve, though single readings scatter.

SMILES | DT40 TDP1 no CPT | DRD3 antagonist | IL1B secr inh | DT40 TDP1 CPT | ClpP mod | DRD3 agonist
Cc1ccccc1N(CC(=O)NCCSc1ccccn1)S(=O)(=O)c1ccccc1 | ? | -7.0 | -2.5 | -5.0% | . | -5.0
COc1ccc(F)c(CN2CCN(CCc3ccccc3)C(CCO)C2)c1 (stereo unspecified) | -14.2% | ? | -1.9 | -12.5% | -2.2% | -9.2
COc1ccc(-c2cc(-c3ccc(C)cc3)nc(SCc3nnc(-c4ccccc4)o3)c2C#N)cc1OC | -29.5% | -22.7 | 10.3 | ? | ? | -6.0
O=S(=O)(c1ccccc1)N1CCC2(CCCN(Cc3nccs3)C2)CC1 | ? | . | . | 2.8% | . | .
O=C(NCC1Cc2cccc(-c3ncccn3)c2O1)C1CCOC1 (stereo unspecified) | -6.2% | . | . | 9.9%[9.04 µM] | . | .
CC(C)C1N=C2c3ccccc3N=C(SCc3cc(=O)n4cc(Cl)ccc4n3)N2C1=O (stereo unspecified) | 14.6µM* | 12.2 | 16.8 | ? | -0.8% | 4.9
Cc1ccc(S(=O)(=O)N2CCCCC2)cc1NC(=O)CCOc1ccccc1 | ? | -18.5 | -1.9 | ? | -1.3% | -8.8
CC(=O)NC1C(OC(=O)/C=C/c2ccccc2)OC(COC(C)=O)C(OC(C)=O)C1OC(C)=O (stereo unspecified) | 17.6% | -10.5 | -6.8 | 17.4% | 1.6% | 0.9
CC(=O)Nc1ccc(S(=O)(=O)C(C#N)c2nc3ccccc3nc2NCCCO)cc1 (stereo unspecified) | -0.7% | 1.2 | 43.7 | 11.4% | . | 4.3
O=S(=O)(c1cccc(C(F)(F)F)c1)N1CCC(c2nc3ccccc3[nH]2)CC1 | 23.1µM* | 1.1 | -18.0 | ? | . | -1.0
CNC(=O)c1ccsc1NC(=O)c1ccc(S(=O)(=O)N2CCCc3ccccc32)cc1 | 20.6µM* | -1.1 | -17.8 | 20.6µM* | -16.2% | 3.3
CC(C)CNc1nnnc2c1sc1nc(N3CCOCC3)c3c(c12)CC(C)(C)SC3 | ? | 2.9 | -4.2 | 29.1µM* | -1.1% | 1.1
Cc1ccc(-c2nc(-c3cc4cccc(OCc5ccccc5F)c4oc3=O)no2)cc1 | -10.2% | . | . | -8.9% | -2.1% | -4.7
Cc1cc(NC(=O)CCC(=O)N(c2ccccc2C)C(C(=O)NC2CCCC2)c2ccccc2)no1 (stereo unspecified) | ? | -13.9 | -2.3 | ? | . | -11.1
Cc1ccc(NC(=O)CN2C=NS(=O)(=O)c3ccccc32)cc1 | -14.5% | . | . | -26.4% | 0.0% | -10.2
COc1cc(S(=O)(=O)NCCc2c(C)[nH]c3ccccc23)c(C)cc1C | 18.4µM* | . | . | 18.4µM* | -1.3% | 6.6
COc1ccccc1N1CSC2=C(C#N)C(c3ccc(SC)cc3)CC(=O)N2C1 (stereo unspecified) | 23.1µM* | 3.2 | 6.4 | ? | 12.9% | -8.5
COC(=O)c1ccc(-c2csc(NC(=O)c3ccc(S(=O)(=O)N4CCc5ccccc5C4)cc3)n2)cc1 | 5.8µM* | -11.4 | -1.3 | 7.31µM* | -4.4% | 1.4
CCCN1CNc2c(c(=O)[nH]c(=S)n2CCc2ccc(Cl)cc2)C1 | ? | . | . | ? | -3.1% | .
CC1=NOC(=O)/C1=C/c1ccc2c(c1)OCO2 | ? | -0.3 | -12.6 | 9.2µM* | 2.3% | -0.6
COc1ccc2[nH]c(=O)c(CN(C(=O)c3ccco3)C(C)C)cc2c1 | -10.8% | -7.3 | -0.5 | -1.4% | . | -3.3
CC(=O)NC(c1cccc(F)c1)c1nc(-c2ccccc2)cs1 (stereo unspecified) | -27.9% | 4.2 | -2.3 | ? | -2.2% | 4.7
COc1cc(C(=O)OCC(=O)c2c(N)n(C)c(=O)n(C)c2=O)ccc1OCCC(C)C | -2.5% | 2.7 | 17.6 | -11.2% | . | 2.0
O=C(COc1ccccc1F)Nc1ccc(Cl)c(-c2nc3ccccc3[nH]2)c1 | 13µM* | . | . | ? | ? | -0.2
Cc1cccc(NC(=O)c2sc3nc4c(cc3c2N)CCCCCC4)c1C | 0.651µM* | . | . | 1.46µM* | 41.8% | -18.7
SMILES | DT40 TDP1 no CPT | DRD3 antagonist | IL1B secr inh | DT40 TDP1 CPT | ClpP mod | DRD3 agonist
CCN(CC(=O)Nc1ccc(C)c(S(=O)(=O)N2CCOCC2)c1)Cc1ccccc1 | ? | 6.2 | -2.0 | 20.6µM* | -3.2% | -18.9
O=Cc1cn(CC(O)Cn2cc(C=O)c3ccccc32)c2ccccc12 | 4.0% | 15.6 | 28.7 | 0.6% | 1.0% | -1.0
COc1ccc(-c2nnc(NC(=O)c3ccc(F)cc3)o2)cc1 | ? | 35.7 | 45.3 | 2.91µM* | 1.0% | 1.8
CC(NC(=O)c1ccco1)c1nnc2n1CCN(Cc1cccc(Cl)c1)CC2 (stereo unspecified) | -11.8% | . | . | 1.1%[9.04 µM] | . | .
Cc1nc(NS(=O)(=O)c2ccc(Cl)s2)c2c3c(sc2n1)CCCC3 | ? | 8.4 | 43.8 | ? | -20.0% | 7.1
COc1cc(-c2oc3cc(O)ccc3c(=O)c2O)ccc1O | ? | . | . | 20.6µM* | . | .
Cc1ccc(-n2c(=O)c3c(c4cc(C)ccc4n3C)n(CC(=O)c3ccc(Cl)cc3)c2=O)cc1 | -17.2% | . | . | -4.3% | -2.2% | -12.0
CCN(CC)C(=O)c1n[nH]c(=O)c2ccccc12 | 5.7% | -95.6* | 0.0 | -7.0% | -1.4% | 5.4
COc1ccc(-c2csc(NC(=O)c3c(OC)cccc3OC)n2)cc1 | ? | -5.4 | -17.8 | -29.5% | 0.6% | -1.1
COc1ccc(NC(=S)NC2CC3CCC(C2)N3Cc2ccco2)cc1 (stereo unspecified) | -5.3% | -22.2 | 20.2 | 0.4% | 1.2% | -13.8
CCO[C@@H]1OC(C(=O)O)=C[C@H](C2CCCCC2)[C@H]1CCCO | -5.4% | 16.2 | 29.7 | -11.0% | 0.2% | 34.7*
Cc1ccc(CNC(=O)CN(C)S(=O)(=O)c2ccc3c(c2)c(=O)n(C)c(=O)n3C)cc1 | -6.0% | . | . | -8.2% | -3.5% | -6.0
CCOC(=O)N1CCN(C(=O)C(C)N(c2ccc(Oc3ccccc3)cc2)S(C)(=O)=O)CC1 (stereo unspecified) | 13µM* | -15.1 | -29.7 | ? | -2.3% | 7.9
CC(C)C(O)(C#CCN1CCCC1)c1ccccc1 (stereo unspecified) | -18.8% | -19.5 | -12.0 | 0.5% | 0.4% | -23.6
Cc1nc(N)nc(N)c1/C=C/C(C)(C)c1ccc(Cl)cc1 | 0.0326µM* | 12.4 | -105.6* | ? | . | 1.9
COc1ccccc1-c1cc(C(=O)Nc2cc(OC)c(OC)c(OC)c2)no1 | 0.651µM* | . | . | 0.517µM* | -1.0% | 4.4
COc1ccc(-c2nc3cnc(N4CCOCC4)nc3n(C3CC3)c2=O)cc1 | 14.3% | . | . | 12.0% | . | .
COC(=O)c1cc(C)nc2c1c(=O)nc(SCc1cc(C)ccc1C)n2C1CC1 | ? | . | . | -8.9% | 1.2% | 2.0
COc1ccc(-c2c3c(nc4sc(C(=O)Nc5ccccc5F)c(N)c24)CC(C)(C)CC3=O)cc1 | ? | . | . | ? | 8.5% | 0.9
Cn1c(SCC(=O)N2CCN(c3ccccc3)CC2)nnc1-c1ccco1 | -2.2% | -11.5 | 33.4 | -19.7% | 0.6% | -1.5
